Assay results reported in the supplement of paper PMC11732987, “Enantioselective OTUD7B fragment discovery through chemoproteomics screening and high-throughput optimisation” (Communications Chemistry, 2025).
Values without a mark were called inactive.

What was measured:
Experiment in all cases: log2 ratio of Biotin-Ahx-Ub-VS probe labelling (fragment/DMSO); higher = less target engagement (more negative = stronger competition), active = hit call of the paper (q ≤ 0.05, log2 ratio ≤ -1)
Settings in all cases: compound concentration: 200 uM; treatment time: 3 h
ALG13 = biological target: T1, ALG13 (UniProt Q9NP73)
T1 sequence (whole entry): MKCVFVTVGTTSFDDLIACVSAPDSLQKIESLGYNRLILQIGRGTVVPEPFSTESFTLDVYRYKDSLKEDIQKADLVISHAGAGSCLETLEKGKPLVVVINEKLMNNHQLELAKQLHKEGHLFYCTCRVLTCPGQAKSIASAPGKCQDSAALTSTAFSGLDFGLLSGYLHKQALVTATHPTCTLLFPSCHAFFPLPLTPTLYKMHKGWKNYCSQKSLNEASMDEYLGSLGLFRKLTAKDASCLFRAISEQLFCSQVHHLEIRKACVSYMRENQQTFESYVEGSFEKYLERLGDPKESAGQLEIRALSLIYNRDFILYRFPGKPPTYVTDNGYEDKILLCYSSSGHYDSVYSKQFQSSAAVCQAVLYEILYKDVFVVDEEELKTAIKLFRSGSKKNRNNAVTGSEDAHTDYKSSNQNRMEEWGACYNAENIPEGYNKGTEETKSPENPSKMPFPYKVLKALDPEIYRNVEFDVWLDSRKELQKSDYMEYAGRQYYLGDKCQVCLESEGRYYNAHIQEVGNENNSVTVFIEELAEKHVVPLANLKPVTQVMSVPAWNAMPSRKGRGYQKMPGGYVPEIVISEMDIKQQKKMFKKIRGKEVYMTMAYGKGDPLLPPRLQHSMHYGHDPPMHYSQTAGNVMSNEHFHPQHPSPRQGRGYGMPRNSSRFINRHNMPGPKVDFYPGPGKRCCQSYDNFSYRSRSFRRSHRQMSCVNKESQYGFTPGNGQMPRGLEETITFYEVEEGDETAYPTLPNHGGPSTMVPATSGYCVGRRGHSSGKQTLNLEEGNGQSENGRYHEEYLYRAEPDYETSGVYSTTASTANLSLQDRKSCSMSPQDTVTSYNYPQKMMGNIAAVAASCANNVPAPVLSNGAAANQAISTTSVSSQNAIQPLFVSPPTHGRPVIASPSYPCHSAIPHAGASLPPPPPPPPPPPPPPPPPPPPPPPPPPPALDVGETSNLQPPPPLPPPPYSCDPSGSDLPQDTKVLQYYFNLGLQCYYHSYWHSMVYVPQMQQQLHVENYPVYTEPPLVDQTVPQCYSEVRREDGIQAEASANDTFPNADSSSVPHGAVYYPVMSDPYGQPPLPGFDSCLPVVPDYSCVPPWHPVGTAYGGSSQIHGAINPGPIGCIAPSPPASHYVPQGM
Summary of the method: (§1)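 HEK293T lysate (495 µg per sample, in Tris/CHAPS/IGEPAL buffer with protease inhibitors) was treated in triplicate with fragment at 200 µM or with DMSO for 3 h. It was then treated with Biotin-Ahx-Ub-VS (0.5 µM final) for 1 h. Labelled DUBs were NeutrAvidin-enriched, digested with LysC and trypsin, and run by diaPASEF LC-MS/MS. Spectronaut label-free quantities were global-median-normalised. Values are average log2 ratios fragment/DMSO by unpaired t-test, using proteins with ≥2 unique peptides.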

ATXN3 = ATXN3 (UniProt P54252)
Chain of ATXN3 (P54252 whole entry): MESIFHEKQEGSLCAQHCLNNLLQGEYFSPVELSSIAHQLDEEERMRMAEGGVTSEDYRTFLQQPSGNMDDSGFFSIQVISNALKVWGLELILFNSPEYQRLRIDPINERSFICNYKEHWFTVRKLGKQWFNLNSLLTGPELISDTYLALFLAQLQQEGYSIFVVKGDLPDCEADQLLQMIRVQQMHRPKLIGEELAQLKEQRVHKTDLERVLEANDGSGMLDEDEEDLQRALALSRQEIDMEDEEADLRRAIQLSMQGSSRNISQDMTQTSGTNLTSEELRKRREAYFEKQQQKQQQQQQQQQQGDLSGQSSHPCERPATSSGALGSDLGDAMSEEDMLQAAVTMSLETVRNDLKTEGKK
Summary of the method: as §1

BAP1 = biological target: T2, BAP1 (UniProt Q92560)
T2 sequence (whole entry): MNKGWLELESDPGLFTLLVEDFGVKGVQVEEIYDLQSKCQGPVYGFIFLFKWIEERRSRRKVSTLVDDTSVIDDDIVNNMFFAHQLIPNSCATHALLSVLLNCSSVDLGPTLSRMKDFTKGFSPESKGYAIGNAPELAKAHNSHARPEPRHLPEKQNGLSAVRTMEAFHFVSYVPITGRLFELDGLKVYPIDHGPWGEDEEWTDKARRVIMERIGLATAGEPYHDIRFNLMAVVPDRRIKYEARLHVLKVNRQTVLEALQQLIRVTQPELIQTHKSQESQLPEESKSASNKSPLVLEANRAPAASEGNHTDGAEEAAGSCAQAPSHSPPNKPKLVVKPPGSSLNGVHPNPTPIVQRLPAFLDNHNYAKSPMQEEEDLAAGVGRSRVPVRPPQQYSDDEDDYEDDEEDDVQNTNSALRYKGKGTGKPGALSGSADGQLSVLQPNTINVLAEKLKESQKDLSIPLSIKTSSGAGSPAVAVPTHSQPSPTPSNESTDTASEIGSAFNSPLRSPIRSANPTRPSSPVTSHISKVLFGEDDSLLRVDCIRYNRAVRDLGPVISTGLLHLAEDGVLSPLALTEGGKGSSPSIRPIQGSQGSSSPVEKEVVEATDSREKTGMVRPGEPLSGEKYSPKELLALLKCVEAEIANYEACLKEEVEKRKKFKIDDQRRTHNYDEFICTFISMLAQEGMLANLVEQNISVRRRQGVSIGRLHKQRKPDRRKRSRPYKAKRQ
Summary of the method: as §1

EIF3F = EIF3F (UniProt O00303)
Chain of EIF3F (O00303 whole entry): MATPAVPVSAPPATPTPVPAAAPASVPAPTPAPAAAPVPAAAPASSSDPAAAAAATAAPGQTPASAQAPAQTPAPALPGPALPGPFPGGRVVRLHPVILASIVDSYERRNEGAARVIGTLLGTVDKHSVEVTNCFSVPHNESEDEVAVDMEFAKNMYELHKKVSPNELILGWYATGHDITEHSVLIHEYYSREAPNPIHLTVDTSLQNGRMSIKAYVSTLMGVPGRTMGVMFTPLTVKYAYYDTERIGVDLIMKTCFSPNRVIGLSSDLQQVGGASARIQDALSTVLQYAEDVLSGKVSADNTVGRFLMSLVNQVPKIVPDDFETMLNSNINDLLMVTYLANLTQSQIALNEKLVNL
Summary of the method: as §1

EIF3H = EIF3H (UniProt O15372)
Chain of EIF3H (O15372 whole entry): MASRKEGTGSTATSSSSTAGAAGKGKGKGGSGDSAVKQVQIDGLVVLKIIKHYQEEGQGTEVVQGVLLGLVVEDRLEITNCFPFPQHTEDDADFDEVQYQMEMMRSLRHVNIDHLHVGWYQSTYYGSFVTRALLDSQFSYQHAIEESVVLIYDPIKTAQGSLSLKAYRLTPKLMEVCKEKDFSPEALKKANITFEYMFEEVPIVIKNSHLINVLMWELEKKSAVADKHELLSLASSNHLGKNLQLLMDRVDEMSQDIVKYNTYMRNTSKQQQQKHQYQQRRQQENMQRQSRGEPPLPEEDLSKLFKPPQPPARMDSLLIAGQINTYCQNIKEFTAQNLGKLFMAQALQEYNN
Summary of the method: as §1

FAM105A = biological target: T3, FAM105A (UniProt Q9NUU6)
T3 sequence (whole entry): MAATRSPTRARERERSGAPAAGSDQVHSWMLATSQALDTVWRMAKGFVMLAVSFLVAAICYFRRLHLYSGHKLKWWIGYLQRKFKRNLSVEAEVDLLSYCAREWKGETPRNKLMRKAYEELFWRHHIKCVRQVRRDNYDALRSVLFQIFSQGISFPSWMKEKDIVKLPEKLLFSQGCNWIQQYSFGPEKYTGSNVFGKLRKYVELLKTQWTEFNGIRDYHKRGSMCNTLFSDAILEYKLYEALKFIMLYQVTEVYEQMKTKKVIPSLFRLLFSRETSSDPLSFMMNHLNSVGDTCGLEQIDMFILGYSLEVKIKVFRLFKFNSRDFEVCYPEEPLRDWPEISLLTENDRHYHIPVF
Summary of the method: as §1

OTUB1 = OTUB1 (UniProt Q96FW1)
Chain of OTUB1 (Q96FW1 whole entry): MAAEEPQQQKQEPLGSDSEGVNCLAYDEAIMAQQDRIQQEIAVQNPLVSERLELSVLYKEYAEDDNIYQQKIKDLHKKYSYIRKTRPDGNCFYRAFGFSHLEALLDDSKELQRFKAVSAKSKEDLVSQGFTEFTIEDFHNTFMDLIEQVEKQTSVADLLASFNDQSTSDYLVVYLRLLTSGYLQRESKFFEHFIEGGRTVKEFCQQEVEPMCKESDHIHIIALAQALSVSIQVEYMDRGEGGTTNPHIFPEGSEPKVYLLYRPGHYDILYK
Summary of the method: as §1

OTUD4 = biological target: T4, OTUD4 (UniProt Q01804)
T4 sequence (whole entry): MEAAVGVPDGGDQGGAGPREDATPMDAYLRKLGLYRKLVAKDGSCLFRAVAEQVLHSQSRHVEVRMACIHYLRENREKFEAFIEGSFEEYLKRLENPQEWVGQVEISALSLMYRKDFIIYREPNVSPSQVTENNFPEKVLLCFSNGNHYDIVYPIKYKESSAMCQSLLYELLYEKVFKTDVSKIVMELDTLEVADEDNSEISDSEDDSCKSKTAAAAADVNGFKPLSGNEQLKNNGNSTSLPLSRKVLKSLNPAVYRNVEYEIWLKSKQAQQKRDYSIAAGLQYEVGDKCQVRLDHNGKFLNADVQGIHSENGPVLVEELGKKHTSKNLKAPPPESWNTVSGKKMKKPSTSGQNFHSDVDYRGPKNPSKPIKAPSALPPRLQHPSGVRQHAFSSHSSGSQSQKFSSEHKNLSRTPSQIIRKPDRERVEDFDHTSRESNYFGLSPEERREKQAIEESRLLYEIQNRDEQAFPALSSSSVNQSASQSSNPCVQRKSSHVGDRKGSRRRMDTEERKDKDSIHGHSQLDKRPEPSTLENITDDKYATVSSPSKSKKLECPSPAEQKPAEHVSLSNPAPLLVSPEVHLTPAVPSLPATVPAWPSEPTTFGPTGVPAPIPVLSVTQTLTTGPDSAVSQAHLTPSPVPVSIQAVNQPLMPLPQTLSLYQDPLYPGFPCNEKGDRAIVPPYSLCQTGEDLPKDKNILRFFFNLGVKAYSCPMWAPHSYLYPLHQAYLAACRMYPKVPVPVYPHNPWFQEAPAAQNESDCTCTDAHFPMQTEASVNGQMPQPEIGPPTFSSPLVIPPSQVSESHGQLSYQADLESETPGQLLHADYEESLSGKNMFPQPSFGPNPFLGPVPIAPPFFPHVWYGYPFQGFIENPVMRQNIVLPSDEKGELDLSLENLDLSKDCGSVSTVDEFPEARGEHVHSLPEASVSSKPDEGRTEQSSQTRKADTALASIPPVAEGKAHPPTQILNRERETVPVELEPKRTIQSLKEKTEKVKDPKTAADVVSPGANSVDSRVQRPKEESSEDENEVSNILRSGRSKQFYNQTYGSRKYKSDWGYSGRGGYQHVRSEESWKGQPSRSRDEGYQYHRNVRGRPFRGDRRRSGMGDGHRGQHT
Summary of the method: as §1

OTUD5 = biological target: T5, OTUD5 (UniProt Q96G74)
T5 sequence (whole entry): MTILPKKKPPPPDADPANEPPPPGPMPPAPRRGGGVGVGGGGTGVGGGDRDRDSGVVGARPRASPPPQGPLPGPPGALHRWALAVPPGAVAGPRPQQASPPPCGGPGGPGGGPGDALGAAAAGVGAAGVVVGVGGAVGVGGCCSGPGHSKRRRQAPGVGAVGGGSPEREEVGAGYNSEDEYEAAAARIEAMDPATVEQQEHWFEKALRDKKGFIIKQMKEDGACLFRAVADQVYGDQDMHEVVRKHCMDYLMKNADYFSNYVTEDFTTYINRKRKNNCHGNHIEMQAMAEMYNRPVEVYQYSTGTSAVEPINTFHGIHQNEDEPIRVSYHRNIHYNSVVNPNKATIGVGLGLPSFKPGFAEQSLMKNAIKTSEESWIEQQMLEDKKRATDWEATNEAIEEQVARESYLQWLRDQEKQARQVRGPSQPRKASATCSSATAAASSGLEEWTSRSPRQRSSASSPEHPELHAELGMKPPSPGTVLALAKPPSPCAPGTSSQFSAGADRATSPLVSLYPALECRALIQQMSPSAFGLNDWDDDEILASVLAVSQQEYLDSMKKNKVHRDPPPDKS
Summary of the method: as §1

Compound | log2 ratio of Biotin-Ahx-Ub-VS probe labelling (ALG13) | log2 ratio of Biotin-Ahx-Ub-VS probe labelling (ATXN3) | log2 ratio of Biotin-Ahx-Ub-VS probe labelling (BAP1) | log2 ratio of Biotin-Ahx-Ub-VS probe labelling (EIF3F) | log2 ratio of Biotin-Ahx-Ub-VS probe labelling (EIF3H) | log2 ratio of Biotin-Ahx-Ub-VS probe labelling (FAM105A) | log2 ratio of Biotin-Ahx-Ub-VS probe labelling (OTUB1) | log2 ratio of Biotin-Ahx-Ub-VS probe labelling (OTUD4) | log2 ratio of Biotin-Ahx-Ub-VS probe labelling (OTUD5)
Cc1nnc(C(NC(=O)CCl)c2ccccc2)n1C (stereo not drawn) | -0.558 | 0.355 | 0.428 | 0.534 | 0.24 | 0.549 | -0.00852 | 0.483 | 0.385
Cl.O=C(CN1CCN(C(=O)CCl)CC1)Nc1ccc(F)cc1 | -0.446 | -0.144 | -0.159 | -0.203 | 0.305 | -0.0798 | 0.137 | 0.146 | -0.0696
O=C(CCl)Nc1nc(-c2cccs2)cs1 | 0.184 | -0.6 | -3.09 (active) | -0.0224 | 0.216 | -0.186 | 0.196 | -0.708 | -0.636
O=C(CCl)NC1CCOc2ccccc21 (stereo not drawn) | -0.044 | -0.806 | -2.55 (active) | -0.349 | 0.199 | 0.29 | -0.321 | -2.03 (active) | -0.73
O=C(CCl)Nc1nnc(CC(F)(F)F)o1 | -0.0296 | -0.129 | -0.573 | -0.0944 | 0.23 | 0.0181 | 0.15 | -0.445 | -0.385
O=C(CCl)NC1CCS(=O)(=O)c2ccccc21 (stereo not drawn) | -0.299 | -0.496 | -2.77 (active) | -0.00472 | -0.0327 | -0.0548 | 0.0659 | -1.76 (active) | -0.271
CCC1c2ccsc2CCN1C(=O)CCl (stereo not drawn) | 0.127 | -0.424 | -0.48 | -0.262 | 0.089 | 0.09 | 0.0848 | -0.658 | -1.15 (active)
